In PubChem BioAssay (Tox21):
Several values for one entry are separate records, joined by “and”; a condition that tells them apart may be missing. Identical values can stand only once. Records with an inconclusive call do not appear. Activity calls are given as the source filed them. Unless noted, the call rests on the fitted dose curve; in most records, active means well fitted curve in the direction sought with a large enough effect in the repeat runs; inconclusive means weak or mixed curves; inactive means no such curve, though single readings can be large; an effect the other way counts as inactive or inconclusive.

Legend:
[1] = qHTS assay to identify small molecule agonists of the estrogen receptor beta (ER-beta) signaling pathway - cell viability counter screen (AID 1259380); further: nearly all actives have a fitted effect of over 30% in size; further: potency means the concentration at half of the fitted maximal effect
Procedure, shortened: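 HEK293T ER-beta-UAS-bla; 2% CS-FBS; 6 hr pre-plate, 16 hr cpd at 37C/5% CO2; LiveBLAzer read first, then CellTiter-Glo 30 min RT, luminescence.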

[2] = qHTS assay to identify small molecule antagonists of the estrogen receptor beta (ER-beta) signaling pathway - cell viability counter screen (AID 1259382); further: nearly all actives have a fitted effect of over 55% in size; further: potency means the concentration at half of the fitted maximal effect
Procedure, shortened: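 Cells: ER-beta-UAS-bla HEK293T, 2,000/well, 2% CS-FBS, 6 hr settle. Cpd + E2 (1nM final), 16 hr, 37C/5% CO2. Bla FRET substrate 2 hr RT, then CellTiter-Glo 30 min RT, luminescence.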

[3] = target: Estrogen receptor (Homo sapiens) (UniProt P03372); assay: qHTS assay to identify small molecule agonists of the estrogen receptor alpha (ER-alpha) signaling pathway in the presence of an antagonist (AID 1259383; calls by dose curve; further: nearly all actives have a fitted effect of over 15% in size; further: potency means the concentration at half of the fitted maximal effect; on activation: top concentration of the series differs between compounds)
Procedure, shortened: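 VM7Luc4E2, endog. ER-alpha + 4×ERE-luc; charcoal-stripped FBS, phenol red-free, 5 d; 24hr plating; +10.0nM ICI-182,780 (final); cpds 15 conc, 22hr, 37C/5% CO2; ONE-Glo luminescence.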

[4] = target: Thyrotropin receptor (Homo sapiens) (UniProt P16473); assay: qHTS assay to identify small molecule antagonists of the thyroid stimulating hormone receptor (TSHR) signaling pathway (AID 1259385; calls by dose curve; further: nearly all actives have a fitted effect of over 20% in size; further: potency means the concentration at half of the fitted maximal effect)
Procedure, shortened: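 TSHR-HEK293 cells (800/well) plated 18 h, then compounds with Ro20-1724 and TSH at 1.5 ng/mL final, 30 min at room temperature. cAMP quantified by HTRF (cAMP-d2/anti-cAMP-cryptate, 1 h); 15 concentrations in triplicate.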

[5] = target: Progesterone receptor (Homo sapiens) (UniProt P06401); assay: qHTS assay to identify small molecule agonists of the progesterone receptor (PR) signaling pathway (AID 1346784; calls by dose curve; further: nearly all actives have a fitted effect of over 30% in size)
Procedure, shortened: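 The screen uses PR-UAS-bla HEK 293T cells in charcoal-stripped serum (2%). Compounds are applied for 16 hr at 37C after a 6 hr pre-incubation, and reporter activity is detected with a FRET beta-lactamase substrate after 2 hr at room temperature.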

[6] = qHTS assay to identify small molecule antagonists of the progesterone receptor (PR) signaling pathway - cell viability counter screen (AID 1346798); further: series mostly up to about 92 µM; nearly all actives have a fitted effect of over 50% in size
Procedure, shortened: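 Viability was determined by ATP-based luminescence (CellTiter-Glo) in PR-UAS-bla HEK293T cells cultured in 2% charcoal-stripped serum and incubated 16 hr with compounds under R5020 stimulation.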

[7] = qHTS assay to identify small molecule agonists of the progesterone receptor (PR) signaling pathway - cell viability counter screen (AID 1346799; calls by dose curve; further: nearly all actives have a fitted effect of over 45% in size)
Procedure, shortened: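 Viability was scored by ATP luminescence (CellTiter-Glo, 30 min, room temperature) in the same wells used for the reporter readout, after 16 hr compound exposure of PR-UAS-bla HEK293T cells.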

[8] = qHTS assay to identify small molecule antagonists of the TGF-beta/Smad signaling pathway - cell viability counter screen (AID 1346824); further: nearly all actives have a fitted effect of over 50% in size
Procedure, shortened: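 SBE-bla HEK 293T cells, incubated overnight, then compound plus 0.25 ng/mL TGF-beta1 (stock added) for 5 hr at 37 C. Viability was read in the same wells by CellTiter-Glo luminescence after 30 min at room temperature.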

[9] = qHTS assay to identify small molecule agonists of the TGF-beta/Smad signaling pathway - cell viability counter screen (AID 1346829); further: top concentration of the series differs between compounds; nearly all actives have a fitted effect of over 45% in size
Procedure, shortened: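 Same-well cytotoxicity: CellTiter-Glo added after the 2 hr room-temperature beta-lactamase substrate step, luminescence measured 30 min later; cells had 5 hr of compound at 37 C.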

[10] = target: Thyrotropin-releasing hormone receptor (Homo sapiens) (UniProt P34981); assay: qHTS assay to identify small molecule antagonists of the thyrotropin-releasing hormone receptor (TRHR) signaling pathway (AID 1346877; active means well fitted inhibition curve with a large enough effect in the repeat runs, not every such curve was filed as active; further: series mostly up to about 51 µM)
Procedure, shortened: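 Intracellular calcium fluorescence, read kinetically every second over 3 min, reports TRH-evoked signalling in HEK293 cells carrying TRHR. Test compounds were added 5 min ahead of a 1 nM TRH challenge.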

[11] = target: Thyrotropin-releasing hormone receptor (Homo sapiens) (UniProt P34981); assay: qHTS assay to identify small molecule agonists of the thyrotropin-releasing hormone receptor (TRHR) signaling pathway (AID 1346891; calls by dose curve;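 further: HEK293 cells expressing TRHR with calcium dye readout; series mostly up to about 58 µM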)
Procedure, shortened: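 Kinetic fluorescence (3 min, 1 s intervals) reported intracellular calcium after compound transfer onto TRHR-Hek293 cells pre-loaded with dye for 2 h at 37 °C.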

[12] = qHTS assay to identify small molecule agonists of the androgen receptor (AR) signaling pathway in the presence of an antagonist - cell viability counter screen (AID 1259379); further: nearly all actives have a fitted effect of over 25% in size; further: potency means the concentration at half of the fitted maximal effect
Procedure, shortened: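 Cells: MDA-kb2 (MMTV-luc, AR and GR elements), 3,000/well, 5 hr settle. Added: nilutamide 3.0uM final, then compounds (15 conc.). Incubation: 16 hr, 37C, no CO2. Read-out: CellTiter-Fluor, 1 hr, fluorescence.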

[13] = qHTS assay to identify small molecule agonists or antagonists of the thyroid stimulating hormone receptor (TSHR) signaling pathway - wild type cell line counter screen (AID 1259384; calls by dose curve)
Procedure, shortened: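 Wild-type Hek293 cells, 800/well, 18 h at 37C, then compound with Ro20-1724 for 30 min RT. cAMP by HTRF (cAMP-d2/anti-cAMP cryptate), 1 h RT, fluorescence read. 15 concentrations, triplicates.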

[14] = qHTS assay to identify small molecule agonists of the estrogen receptor alpha (ER-alpha) signaling pathway in the presence of an antagonist - cell viability counter screen (AID 1259386);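 further: series mostly up to about 92 µM; cells exposed to compounds for 22 h at 37 °C before the viability read; nearly all actives have a fitted effect of over 30% in size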
Procedure, shortened: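 VM7Luc4E2, stripped-serum pre-culture 5 d; 24hr plating; +ICI-182,780 10.0nM final; cpds 15 conc, 22hr, 37C/5% CO2; CellTiter-Fluor added at 21hr, fluorescence 1hr later.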

[15] = target: Progesterone receptor (Homo sapiens) (UniProt P06401); assay: qHTS assay to identify small molecule antagonists of the progesterone receptor (PR) signaling pathway (AID 1346795; active means well fitted inhibition curve with a large enough effect in the signal ratio in the repeat runs, not every such curve was filed as active; the % refers to the signal ratio; further: potency means the concentration at half of the fitted maximal effect)
Procedure, shortened: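 After 6 hr plating at 37C in 2% stripped-serum medium, PR-UAS-bla HEK293T cells got compounds, then 1 nM R5020. Sixteen hours later, LiveBLAzer substrate was applied for 2 hr at room temperature and fluorescence was recorded.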

[16] = qHTS assay to identify small molecule agonists of the TGF-beta/Smad signaling pathway (AID 1346859; active means well fitted activation curve with a large enough effect in the signal ratio in the repeat runs, not every such curve was filed as active; the % refers to the signal ratio; further: potency means the concentration at half of the fitted maximal effect; on activation: series mostly up to about 77 µM)
Procedure, shortened: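 Dual-wavelength fluorescence (460/530 nm emission) quantified beta-lactamase expression under the Smad binding element in HEK 293T cells following 5 hr compound treatment at 37 C.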

[17] = target: Androgen receptor (Homo sapiens) (UniProt P10275); assay: qHTS assay to identify small molecule agonists of the androgen receptor (AR) signaling pathway in the presence of an antagonist (AID 1259381; calls by dose curve; further: nearly all actives have a fitted effect of over 15% in size)
Procedure, shortened: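 MDA-kb2 cells, 3,000/well, rested 5hr at 37C/0% CO2 → nilutamide 3.0uM final or buffer → compounds, 15 conc. → 16hr at 37C → ONE-Glo, 30min RT → luminescence.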

[18] = target: Estrogen receptor beta (Homo sapiens) (UniProt Q92731); assay: qHTS assay to identify small molecule antagonists of the estrogen receptor beta (ER-beta) signaling pathway (AID 1259378; active means well fitted inhibition curve with a large enough effect in the signal ratio in the repeat runs, not every such curve was filed as active; the % refers to the signal ratio; further: potency means the concentration at half of the fitted maximal effect)
Procedure, shortened: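 ER-beta-UAS-bla HEK293T cells in 2% charcoal-stripped FBS medium treated with compound plus 1nM final 17-beta-estradiol for 16 hr at 37C. Beta-lactamase reporter read by FRET substrate fluorescence after 2 hours at room temperature.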

Measured: Potency

Sequence of Androgen receptor (Homo sapiens) (P10275 whole entry, looked up): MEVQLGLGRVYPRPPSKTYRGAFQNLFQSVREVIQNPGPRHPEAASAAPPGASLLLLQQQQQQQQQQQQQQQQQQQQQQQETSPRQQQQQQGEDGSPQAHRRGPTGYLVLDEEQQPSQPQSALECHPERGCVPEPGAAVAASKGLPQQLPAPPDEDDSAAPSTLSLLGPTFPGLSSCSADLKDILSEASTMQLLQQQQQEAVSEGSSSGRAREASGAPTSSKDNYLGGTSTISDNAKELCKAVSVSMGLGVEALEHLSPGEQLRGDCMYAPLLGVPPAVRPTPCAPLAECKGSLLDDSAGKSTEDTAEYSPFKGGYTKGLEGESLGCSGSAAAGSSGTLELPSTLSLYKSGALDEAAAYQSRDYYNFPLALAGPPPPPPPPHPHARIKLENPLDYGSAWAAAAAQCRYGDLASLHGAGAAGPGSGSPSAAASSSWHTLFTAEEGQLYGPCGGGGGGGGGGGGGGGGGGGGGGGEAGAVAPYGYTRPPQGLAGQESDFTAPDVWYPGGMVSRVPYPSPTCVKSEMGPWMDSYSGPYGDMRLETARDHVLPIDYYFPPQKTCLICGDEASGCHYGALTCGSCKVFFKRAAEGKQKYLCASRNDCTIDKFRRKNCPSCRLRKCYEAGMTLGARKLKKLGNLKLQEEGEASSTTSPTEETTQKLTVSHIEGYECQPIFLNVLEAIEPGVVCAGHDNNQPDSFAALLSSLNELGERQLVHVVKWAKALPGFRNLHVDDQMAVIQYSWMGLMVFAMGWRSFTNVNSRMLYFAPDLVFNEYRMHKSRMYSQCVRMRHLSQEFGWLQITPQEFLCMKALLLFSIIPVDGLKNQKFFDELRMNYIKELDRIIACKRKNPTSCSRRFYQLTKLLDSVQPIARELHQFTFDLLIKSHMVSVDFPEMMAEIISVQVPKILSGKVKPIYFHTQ
Sequence of Estrogen receptor (Homo sapiens) (P03372 whole entry, looked up): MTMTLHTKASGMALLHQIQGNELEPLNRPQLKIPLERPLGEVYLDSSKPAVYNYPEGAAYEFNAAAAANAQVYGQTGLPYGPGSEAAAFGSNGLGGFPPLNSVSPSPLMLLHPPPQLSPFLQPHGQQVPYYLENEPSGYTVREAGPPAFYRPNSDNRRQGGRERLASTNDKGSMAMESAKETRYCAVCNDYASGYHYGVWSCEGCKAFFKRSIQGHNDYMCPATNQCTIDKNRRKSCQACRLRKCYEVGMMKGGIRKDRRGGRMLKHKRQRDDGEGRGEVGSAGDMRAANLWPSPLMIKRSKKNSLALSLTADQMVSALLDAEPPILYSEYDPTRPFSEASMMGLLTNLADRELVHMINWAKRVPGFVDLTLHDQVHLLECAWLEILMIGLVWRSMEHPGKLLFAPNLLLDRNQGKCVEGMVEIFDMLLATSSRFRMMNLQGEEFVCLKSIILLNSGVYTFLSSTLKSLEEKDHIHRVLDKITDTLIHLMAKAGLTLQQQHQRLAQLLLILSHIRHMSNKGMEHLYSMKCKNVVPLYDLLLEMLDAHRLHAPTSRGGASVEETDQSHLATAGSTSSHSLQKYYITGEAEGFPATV
Sequence of Progesterone receptor (Homo sapiens) (P06401 whole entry, looked up): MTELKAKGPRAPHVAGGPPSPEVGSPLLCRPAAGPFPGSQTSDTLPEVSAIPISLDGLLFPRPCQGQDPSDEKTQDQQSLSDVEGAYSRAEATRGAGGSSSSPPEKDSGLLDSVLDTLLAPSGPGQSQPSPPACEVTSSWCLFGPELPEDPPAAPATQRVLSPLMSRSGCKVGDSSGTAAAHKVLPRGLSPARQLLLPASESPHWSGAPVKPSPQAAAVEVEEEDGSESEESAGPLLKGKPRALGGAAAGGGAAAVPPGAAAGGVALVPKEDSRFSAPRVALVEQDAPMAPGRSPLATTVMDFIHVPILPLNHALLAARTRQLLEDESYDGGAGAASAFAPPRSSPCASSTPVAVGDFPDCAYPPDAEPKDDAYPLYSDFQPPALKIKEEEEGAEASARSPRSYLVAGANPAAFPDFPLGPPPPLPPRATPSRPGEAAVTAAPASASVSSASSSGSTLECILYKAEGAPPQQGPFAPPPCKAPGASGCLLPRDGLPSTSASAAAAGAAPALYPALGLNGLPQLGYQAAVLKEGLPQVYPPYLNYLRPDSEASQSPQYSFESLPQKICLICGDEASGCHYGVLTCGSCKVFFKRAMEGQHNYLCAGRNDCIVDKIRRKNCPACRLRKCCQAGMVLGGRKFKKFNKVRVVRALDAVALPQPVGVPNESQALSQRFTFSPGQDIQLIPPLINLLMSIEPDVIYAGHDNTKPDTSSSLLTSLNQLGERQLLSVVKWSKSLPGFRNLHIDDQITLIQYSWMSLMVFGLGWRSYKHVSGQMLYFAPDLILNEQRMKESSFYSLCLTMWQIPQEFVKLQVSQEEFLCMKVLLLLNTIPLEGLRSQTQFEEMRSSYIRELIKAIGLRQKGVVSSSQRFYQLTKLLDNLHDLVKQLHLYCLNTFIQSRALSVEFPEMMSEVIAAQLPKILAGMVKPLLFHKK
Sequence of Thyrotropin-releasing hormone receptor (Homo sapiens) (P34981 whole entry, looked up): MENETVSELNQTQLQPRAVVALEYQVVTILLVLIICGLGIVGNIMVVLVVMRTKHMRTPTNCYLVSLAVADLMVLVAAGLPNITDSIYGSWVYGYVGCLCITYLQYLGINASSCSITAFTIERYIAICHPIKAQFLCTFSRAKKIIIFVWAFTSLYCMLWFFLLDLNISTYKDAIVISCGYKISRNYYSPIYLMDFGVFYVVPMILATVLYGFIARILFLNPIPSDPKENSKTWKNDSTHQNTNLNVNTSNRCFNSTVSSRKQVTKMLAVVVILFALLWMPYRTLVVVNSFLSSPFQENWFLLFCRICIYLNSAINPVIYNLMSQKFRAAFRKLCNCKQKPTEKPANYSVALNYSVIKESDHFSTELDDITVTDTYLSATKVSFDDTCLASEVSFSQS
Sequence of Thyrotropin receptor (Homo sapiens) (P16473 whole entry, looked up): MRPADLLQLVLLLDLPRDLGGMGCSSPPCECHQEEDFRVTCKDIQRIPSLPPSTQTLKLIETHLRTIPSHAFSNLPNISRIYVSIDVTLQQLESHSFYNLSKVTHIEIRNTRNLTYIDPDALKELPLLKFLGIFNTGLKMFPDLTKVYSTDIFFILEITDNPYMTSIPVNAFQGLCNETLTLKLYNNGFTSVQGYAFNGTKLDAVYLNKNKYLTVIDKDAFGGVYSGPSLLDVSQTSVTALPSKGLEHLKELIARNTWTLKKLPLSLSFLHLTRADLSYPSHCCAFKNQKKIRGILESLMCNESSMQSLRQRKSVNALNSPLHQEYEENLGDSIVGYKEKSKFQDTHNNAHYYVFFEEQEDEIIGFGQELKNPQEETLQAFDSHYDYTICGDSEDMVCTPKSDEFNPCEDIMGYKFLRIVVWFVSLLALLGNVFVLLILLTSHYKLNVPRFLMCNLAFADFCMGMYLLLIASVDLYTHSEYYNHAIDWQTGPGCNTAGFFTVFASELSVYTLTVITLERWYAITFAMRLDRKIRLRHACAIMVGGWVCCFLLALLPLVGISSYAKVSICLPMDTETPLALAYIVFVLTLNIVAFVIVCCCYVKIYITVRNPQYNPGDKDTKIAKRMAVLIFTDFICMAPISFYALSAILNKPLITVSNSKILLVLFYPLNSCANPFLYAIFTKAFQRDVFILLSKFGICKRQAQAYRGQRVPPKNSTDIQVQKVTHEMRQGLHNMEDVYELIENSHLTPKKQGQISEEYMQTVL
Sequence of Estrogen receptor beta (Homo sapiens) (Q92731 whole entry, looked up): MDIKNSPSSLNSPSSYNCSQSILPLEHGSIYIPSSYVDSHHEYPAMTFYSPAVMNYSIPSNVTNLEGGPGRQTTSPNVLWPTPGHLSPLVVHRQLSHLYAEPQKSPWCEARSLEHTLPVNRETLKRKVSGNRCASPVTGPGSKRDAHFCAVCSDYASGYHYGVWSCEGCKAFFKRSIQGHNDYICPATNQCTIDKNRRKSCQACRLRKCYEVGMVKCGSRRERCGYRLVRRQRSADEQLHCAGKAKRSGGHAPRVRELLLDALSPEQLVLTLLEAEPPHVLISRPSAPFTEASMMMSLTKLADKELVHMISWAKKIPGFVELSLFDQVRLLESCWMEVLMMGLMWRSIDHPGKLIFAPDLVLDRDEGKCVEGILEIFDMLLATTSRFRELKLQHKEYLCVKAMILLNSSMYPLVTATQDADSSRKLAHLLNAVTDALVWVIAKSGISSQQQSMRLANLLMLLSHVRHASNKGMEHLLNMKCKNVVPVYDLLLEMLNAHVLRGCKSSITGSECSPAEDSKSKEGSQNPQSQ

O=c1c(O)c(-c2ccc(O)cc2O)oc2cc(O)cc(O)c12
not listed: [12] | [13] | [14] | [15] | [16] | [17] | [18]
inactive: all other assays above

OC1CCCc2ccccc21 (stereo not given)
not listed: [5] | [8] | [9] | [17] | [18]
inactive: all other assays above

[Cl][Pt-2]([Cl])([Cl])[Cl]
active: [4] 34.5 µM
not listed: [7] | [17] | [18]
inactive: all other assays above

COC(=O)Nc1nc2ccc(C(=O)c3ccccc3)cc2[nH]1
not listed: [4] | [6] | [7] | [12] | [15] | [16] | [18]
inactive: all other assays above

CCO[C@@H]1O[C@H](C(COCc2ccccc2)OCc2ccccc2)[C@H](OCc2ccccc2)[C@H]1O (stereo not given in full)
active: [15] 26.6 µM
not listed: [1] | [3] | [6] | [8] | [17] | [18]
inactive: all other assays above

C/C=C/C=C/COC(=O)C(C)C
not listed: [3] | [5] | [12] | [17] | [18]
inactive: all other assays above

CNC(=O)c1ccccc1Sc1ccc2c(/C=C/c3ccccn3)n[nH]c2c1
inactive: [13] | [4] | [16] | [10] | [11]
active: [12] 26.6 µM | [15] 16.8 µM

CC(C)NC[C@@H](O)COc1ccc(CC(N)=O)cc1
not listed: [7] | [9] | [17] | [18]
inactive: all other assays above

Cc1cc(C(C)(C)C)cc(C)c1CC1=NCCN1
not listed: [9] | [10] | [11] | [17] | [18]
inactive: all other assays above

Cc1c(N)cccc1C(F)(F)F
not listed: [3] | [6] | [7] | [18]
inactive: all other assays above

CCCCCCCCCCCCOC(=O)c1ccc(O)cc1
not listed: [4] | [7] | [9] | [13] | [14] | [15] | [18]
inactive: all other assays above

CC1(C)CCC[C@]2(C)[C@H]3CCO[C@]3(C)CC[C@@H]12
not listed: [3] | [17] | [18]
inactive: all other assays above

c1ccc(C(O[C@@H]2CCCN(CCc3ccc4c(c3)OCO4)C2)c2ccccc2)cc1
active: [18] 48.6 µM
not listed: [1] | [7] | [9] | [12] | [14] | [15] | [17]
inactive: all other assays above

Nc1ccc(Oc2ccc(Cl)cc2)cc1
inactive: [12] | [2] | [3] | [13] | [4] | [14] | [8] | [9] | [16]
active: [15] 18.9 µM

Cc1ccc(C(=O)O)cc1
not listed: [3] | [9] | [17] | [18]
inactive: all other assays above

Cc1cc(C)c(/C=C2\C(=O)Nc3ccccc32)[nH]1
active: [1] 11.9 µM
not listed: [4] | [5] | [11] | [13] | [14] | [15] | [18]
inactive: all other assays above

Oc1c(I)cc(Cl)c2cccnc12
inactive: [17] | [5] | [6] | [7] | [9] | [16] | [10] | [11]
active: [12] 48.5 µM | [15] 6.84 µM and 7.5 µM

CCCCNS(=O)(=O)c1ccc(C)cc1
not listed: [4] | [7] | [13] | [14] | [15] | [17] | [18]
inactive: all other assays above

CCc1oc2ccccc2c1C(=O)c1cc(I)c(O)c(I)c1
inactive: [3] | [13] | [4] | [8] | [16]
active: [15] 21.1 µM

Clc1ccnc(Cl)n1
not listed: [6] | [15] | [17] | [18]
inactive: all other assays above

O=S(=O)(O)c1ccc(Nc2nc(Nc3ccc(/C=C/c4ccc(Nc5nc(Nc6ccc(S(=O)(=O)O)cc6)nc(N(CCO)CCO)n5)cc4S(=O)(=O)O)c(S(=O)(=O)O)c3)nc(N(CCO)CCO)n2)cc1
active: [16] 33.1 µM
not listed: [5] | [7] | [15] | [18]
inactive: all other assays above

COc1ccc(-c2coc3cc(O)ccc3c2=O)cc1
active: [3] 1.09 µM
not listed: [6] | [7] | [9] | [15] | [17] | [18]
inactive: all other assays above

Cc1c(C)c2c(c(C)c1OC(=O)c1cccnc1)CC[C@@](C)(CCC[C@H](C)CCC[C@H](C)CCCC(C)C)O2
not listed: [10] | [11] | [14] | [17] | [18]
inactive: all other assays above

CCCc1ccc(OCC(=O)N2CCN(C(=O)COc3ccc(CCC)cc3OC)CC2)c(OC)c1
not listed: [1] | [12] | [18]
inactive: all other assays above

COC1=C(OC)C(=O)C(CCCCCCCCCCO)=C(C)C1=O
active: [1] 23.7 µM | [2] 23.7 µM
inactive: [17] | [3] | [5] | [8] | [9] | [16] | [10] | [11]
